Among the test systems are SK-MEL-2 melanoma; EKVX NSCLC; SN12C renal; UO-31 renal; TK-10 renal; ACHN renal; A498 renal; CCRF-CEM leukemia; MOLT-4 leukemia; SR leukemia.
What all share (assay): NCI-60 one-dose screen, 48 h (100 = growth as untreated, 0 = no growth, -100 = all killed)
Conditions in all cases: 10 µM unless noted

Molecules are shown by their SMILES. This is part of a sample that, as a whole, favours compounds with a hit. Of some 83,000 tested, about 20% had one in any assay.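 The endpoint reported here, percent growth, reads 100 for growth as untreated, 0 for no net growth and -100 for all cells dead.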 Values without a mark were called inactive. The source made the active and inactive calls. How the source made its calls: active means growth percent below 10; inactive means the rest.

Regarding `COc1ccc2[nH]c(-c3ccccc3)c(C=C(C#N)C#N)c2c1`, the growth in the test with SK-MEL-2 melanoma is 24.1%; with EKVX NSCLC, 33.3%; in the test with SN12C renal, 59%; in the test on UO-31 renal, 53.1%; in the test with TK-10 renal it was 41.5%; in the test with ACHN renal, 54.2%. Moreover, the growth is 21% in the test on A498 renal, 2.26% (active) with CCRF-CEM leukemia, 0.472% (active) in the test with MOLT-4 leukemia and -5.05% (active) with SR leukemia.

Regarding `Cc1cc(C)n(-c2nc(-c3cccs3)c(C#N)c(=O)[nH]2)n1`, the growth in the test on SK-MEL-2 melanoma was 97.2%; in the test with EKVX NSCLC, 95.5%; in the test with SN12C renal, 95.8%; with UO-31 renal, 89.1%; in the test with TK-10 renal, 103%; with ACHN renal it was 108%. For the same compound, the growth with A498 renal is 93.8%; in the test with CCRF-CEM leukemia, 103%; in the test with MOLT-4 leukemia it was 87%; with SR leukemia, 100%.

`N#Cc1ccc(N2Cc3cc(Cl)ccc3OC3=C2C(=O)N(Cc2ccccc2)C3=O)cc1`: the growth in the test on SK-MEL-2 melanoma is -38.7% (active); with EKVX NSCLC, 43.8%; with SN12C renal, -39.5% (active); in the test with UO-31 renal, -90.5% (active); in the test with TK-10 renal, -66.3% (active); in the test on ACHN renal it was -85.6% (active). In addition, the growth is 129% in the test with A498 renal, -9.47% (active) in the test on CCRF-CEM leukemia, -24.7% (active) in the test on MOLT-4 leukemia and -25.7% (active) in the test with SR leukemia.

Consider `O=C1CCc2ccccc2N1`, for which the growth with SK-MEL-2 melanoma was 101%; with EKVX NSCLC it was 75.5%; in the test with SN12C renal, 99.1%; in the test with UO-31 renal it was 90.3%; in the test on TK-10 renal, 88.2%; in the test with ACHN renal, 100%. Moreover, the growth in the test with A498 renal was 111%; in the test on CCRF-CEM leukemia, 107%; with MOLT-4 leukemia it was 110%; with SR leukemia, 93.5%.

For `Clc1ccc2c(NCCCNC3CCCCC3)ccnc2c1`, the growth is 107% in the test on SK-MEL-2 melanoma; 66.2% in the test on EKVX NSCLC; 97% with SN12C renal; 83% with UO-31 renal; 111% in the test with TK-10 renal; 116% in the test on ACHN renal. The growth is 98.9% with A498 renal, 67.7% in the test on CCRF-CEM leukemia, 6.38% (active) with MOLT-4 leukemia and 46.8% in the test with SR leukemia.

On to `C#C[C@@]1(O)[C@@H](CO)O[C@@H](n2cc(Cl)c3c(N)ccnc32)[C@@H]1O`, for which the growth was 76.9% with SK-MEL-2 melanoma; 89.7% with EKVX NSCLC; 78.8% in the test on SN12C renal; 72.2% in the test with UO-31 renal; 122% in the test on TK-10 renal; 64.8% in the test with ACHN renal. The growth in the test with A498 renal is 87.7%; in the test with CCRF-CEM leukemia, 58.4%; with MOLT-4 leukemia, 45.6%; in the test with SR leukemia, 68.9%.

Consider `CCOC(=O)c1c(C)nc2c(c1N)/C(=C/c1ccccn1)C(=O)N2Cc1ccccc1`, for which the growth in the test with SK-MEL-2 melanoma was -26.1% (active); with EKVX NSCLC, 24.8%; with SN12C renal it was 8.15% (active); in the test on UO-31 renal, -65.6% (active); in the test with TK-10 renal, 2.08% (active); with ACHN renal it was 0.89% (active). Also, the growth is 54.6% in the test with A498 renal, 2.47% (active) in the test with CCRF-CEM leukemia, -12.8% (active) in the test with MOLT-4 leukemia and -11.8% (active) in the test with SR leukemia.

Turning to `O=C(CCc1nnc2sc(OCc3ccccc3)nn12)c1nc2ccc([N+](=O)[O-])cc2[nH]1`, the growth is 95.6% in the test with SK-MEL-2 melanoma; 89.3% in the test on EKVX NSCLC; 106% in the test on SN12C renal; 67.2% in the test on UO-31 renal; 131% in the test with TK-10 renal; 97% with ACHN renal. Also, the growth is 111% with A498 renal, 104% in the test with CCRF-CEM leukemia, 95.4% in the test with MOLT-4 leukemia and 84.1% with SR leukemia.

For `COc1ccc(OCC(=O)OC(C)C)cc1`, the growth was 109% in the test on SK-MEL-2 melanoma; 99% with EKVX NSCLC; 96.8% in the test on SN12C renal; 89.6% with UO-31 renal; 92.9% in the test with TK-10 renal; 108% in the test with ACHN renal. Besides, the growth was 92% in the test with A498 renal, 112% in the test on CCRF-CEM leukemia, 91.1% in the test on MOLT-4 leukemia and 91.9% with SR leukemia.

`Nc1c(C(=O)c2ccccc2)sc2nc(-c3cc4ccccc4o3)cc(-c3ccc(Cl)cc3)c12`: the growth in the test on SK-MEL-2 melanoma is 84.1%; in the test on EKVX NSCLC it was 103%; in the test with SN12C renal, 165%; in the test on UO-31 renal, 79.1%; in the test on TK-10 renal, 137%; with ACHN renal it was 82.9%. Also, the growth in the test with A498 renal was 199%; in the test on CCRF-CEM leukemia, 105%; in the test on MOLT-4 leukemia it was 101%; in the test on SR leukemia, 108%.

For the compound `O=c1[nH]c2ccccc2cc1-c1nc2ccncc2[nH]1`, the growth was 73.9% in the test with SK-MEL-2 melanoma; 81.9% in the test on EKVX NSCLC; 94.3% in the test with SN12C renal; 78.4% in the test with UO-31 renal; 73.8% with TK-10 renal; 72.2% in the test on ACHN renal. The growth in the test on A498 renal was 88.7%; in the test with CCRF-CEM leukemia it was 59.5%; in the test on MOLT-4 leukemia, 45.8%; in the test with SR leukemia it was 46.8%.

With `O=c1c2ccccc2oc2ccc(OCCCCCCN3CCCCCC3)cc12`, the growth was 76.9% in the test on SK-MEL-2 melanoma; 62.8% in the test with EKVX NSCLC; 55% with SN12C renal; 41.8% with UO-31 renal; 66.3% in the test with TK-10 renal; 65.7% with ACHN renal. Further, the growth in the test with A498 renal is 70.2%; with CCRF-CEM leukemia, 43.3%; with MOLT-4 leukemia, 6.07% (active); in the test with SR leukemia it was 1.08% (active).

Consider `COc1cccc(NC(=O)Nc2ccc(Nc3ncnc4[nH]c(C)c(C)c34)cc2)c1`, for which the growth in the test on SK-MEL-2 melanoma was 104%; in the test with EKVX NSCLC it was 96.5%; with SN12C renal, 95%; in the test on UO-31 renal, 85.2%; in the test with TK-10 renal it was 112%; with ACHN renal, 102%. The growth in the test with A498 renal was 107%; in the test with CCRF-CEM leukemia, 86.1%; in the test with MOLT-4 leukemia, 78.8%; in the test on SR leukemia, 91.1%.

For `COc1ccc(Nc2cc(NC(=O)CNc3cc(OC)c(Cl)c(OC)c3Cl)ncn2)cc1`, the growth in the test with SK-MEL-2 melanoma was 84.8%; with EKVX NSCLC it was 72.2%; in the test on SN12C renal, 89.2%; in the test with UO-31 renal, 59.6%; in the test with TK-10 renal, 93.1%; in the test with ACHN renal it was 78.8%. In addition, the growth is -1.25% (active) in the test on A498 renal, 89.3% with CCRF-CEM leukemia, 52.2% with MOLT-4 leukemia and 78.1% with SR leukemia.

The record behind these values is PubChem BioAssay (NCI).
